# Experimental data: PubChem BioAssay (EPA / NIEHS)
# Active and inactive are the calls of the source. Rule for the calls: active = hit-call score of the fitted dose curve at least 0.9, where 1 is the maximum; inactive = score below 0.9.
# Test: ATG_FoxO_CIS: Attagene CIS-FACTORIAL HepG2 Assay for human Forkhead box O (FoxO) (AID 2282943)
# Details: HepG2 Attagene cis-reporter, FoxO element, mRNA; actives raise or lower the signal
# Procedure: ATG_CIS is a cell-based, multiplexed-readout assay that uses HepG2, a human liver cell line, with measurements taken at 24 hours after chemical dosing in a 24-well plate.ATG_FoxO_CIS is one of 52 assay component(s) measured or calculated from the ATG_CIS assay. It is designed to make measurements of mRNA induction, a form of inducible reporter, as detected with fluorescence intensity signals by Reverse transcription polymerase chain reaction (RT-PCR) and Capillary electrophoresis technology.Data from the assay component ATG_FoxO_CIS was analyzed into 1 assay endpoint. This assay endpoint, ATG_FoxO_CIS, was analyzed with bidirectional fitting relative to DMSO as the negative control and baseline of activity. Using a type of inducible reporter, measures of mRNA for gain or loss-of-signal activity can be used to understand the reporter gene at the transcription factor-level as they relate to the gene FOXO1 and FOXO3. Furthermore, this assay endpoint can be referred to as a primary readout, because this assay has produced multiple assay endpoints where this one serves a reporter gene function. To generalize the intended target to other relatable targets, this assay endpoint is annotated to the dna binding intended target family, where the subfamily is forkhead box protein.
# Human liver HepG2 cells are transiently transfected with multiple reporter transcription units (MRTUs) in 6-well plates using FuGene 6 reagent (Roche; 3 ml FuGene/1 mg DNA). The MRTU constructs are regulated by a cis-regulating element (promoter). […] A major difference between the CIS and TRANS system is that in CIS activities of endogenous TFs are measured, whereas the TRANS assay evaluates changes in activities of exogenous, chimeric NR-Gal4 proteins. […] At the end of 24 hour incubation, total RNA was isolated using TriZol reagent (Invitrogen). The isolated RNA is then reverse-transcribed using oligo(dT) primer and Mo-MLV reverse transcriptase (Invitrogen) with DNAse I (Ambion) treatment for 30 min. The one-tenth of the produced cDNA was amplified by PCR using Taq DNA polymerase (Invitrogen) and two reporter sequence-specific primers. The PCR products were fluorescently labeled by primer extension with 6-arboxyfluorescein (6-FAM) 5'-labeled reporter sequence-specific primer (2 min at 95 C, 20 s at 68 C and 10 min at 72 C) and these products were digested with 5U of HpaI (New England Biolabs) for 2h at 37 C. The fragments were purified using Qiaquick PCR columns (Qiagen), analyzed on an ABI 3130xL genetic analyzer (Applied Biosystems) with peak positions identified by using a set of X-rhodamine (ROX)-labeled MapMarker1000 molecular weight standards (BioVentures). The raw capillary electrophoresis data was processed using Attagraph software (Attagene).
row,SMILES,outcome
1,CCCCOC(C)=O,inactive
2,Clc1cc(C(Cl)(Cl)Cl)cnc1Cl,inactive
3,Fc1cccc(Cl)c1CCl,inactive
4,Oc1c(Cl)cc(Cl)cc1Cl,inactive
5,C=CCOC(F)(C(F)(F)F)C(F)(F)F,inactive
6,CCCCCCCCCCBr,inactive
7,Brc1ccc(Br)cc1,inactive
8,FC(F)OCC(F)(F)C(F)(F)F,inactive
9,O=C(N[C@H]1CN2CCC1CC2)c1ccc2c(c1)OCCO2,inactive
10,CCOCn1c(-c2ccc(Cl)cc2)c(C#N)c(Br)c1C(F)(F)F,inactive
11,C=CCOC(N)=O,inactive
12,CCCSP(=S)(OCC)Oc1ccc(Cl)cc1Cl (stereo not given),inactive
13,Nc1nc(N)nc(Cl)n1,inactive
14,Cl[C@H]1OCCO[C@@H]1Cl,inactive
15,N#Cc1ccccc1Cl,inactive
16,Cc1ccc(CCl)cc1,inactive
17,CNC(=O)CSP(=O)(OC)OC,inactive
18,O=[N+]([O-])c1cc([As](=O)(O)O)ccc1O,inactive
19,C=CC(F)(C(F)(F)F)C(F)(F)C(F)(F)F (stereo not given),inactive
20,BrCc1ccc(Br)cc1,inactive

row,SMILES,outcome
1,Brc1c(Br)c(Br)c(Oc2c(Br)c(Br)c(Br)c(Br)c2Br)c(Br)c1Br,inactive
2,N#Cc1ccccc1N,inactive
3,N#CS,inactive
4,O=C(O)C1(c2ccc3c(c2)OC[C@H](Cc2ccc(-c4ccccc4)cc2)[C@H]3O)CCCC1,inactive
5,CS(=O)(=O)c1ccc(C(=O)C2C(=O)CCCC2=O)c(Cl)c1COCC(F)(F)F,inactive
6,N#CCCC(Br)(C#N)CBr (stereo not given),inactive
7,O=NN1CCOCC1,inactive
8,CC(c1ccccc1)(c1ccc(O)cc1)c1ccc(O)cc1,inactive
9,CC(C)(C)c1cc([N+](=O)[O-])cc(C(C)(C)C)c1O,inactive
10,C1CN2CCN1CC2,inactive
11,CCN(CC)C(=O)C(Cl)=C(C)OP(=O)(OC)OC,inactive
12,Cc1ccccc1OP(=O)(Oc1ccccc1)Oc1ccccc1,inactive
13,CCCCOC(=O)COC(=O)c1ccccc1C(=O)OCCCC,inactive
14,ClCCN1CCOCC1,inactive
15,C=C(C)C(=O)OCCCCOC(=O)C(=C)C,inactive
16,CCOP(=O)(OCC)OC(=CCl)c1ccc(Cl)cc1Cl,inactive
17,Clc1cccc(Cl)c1,inactive
18,Clc1cnc(Oc2ccc(Oc3ncc(Cl)cc3Cl)cc2)c(Cl)c1,inactive
19,CCC[CH2][Sn]([CH2]CCC)([CH2]CCC)[CH2]CCC,inactive
20,CCOc1cc(C=O)ccc1O,inactive
